Laboratory results reported in PubChem BioAssay (Tox21).
“And” between values parts separate entries of the source, which are not always exact repeats. Identical values can stand only once. Inconclusive results are not listed. A call without a number means that no potency is given here. Where a structure was tested more than once in an assay, its records may differ in their call. The source made the active and inactive calls. Calls follow the shape of the dose curve; as a rule, active = well fitted activation curve with a large enough effect in the repeat runs; inconclusive = weak or mixed curves; inactive = flat fitted curve, though single readings scatter.

Experiment: A CellTox Green Cytotoxicity Assay to monitor cytotoxicity in HepG2 cells - 32 hour (AID 1224883); also: nearly all actives have a fitted effect of over 50% in size
Conditions: CellTox Green fluorescence; series mostly up to 76.8 µM; cytotoxicity increase: at the top concentration
Excerpt: National Center for Advancing Translational Sciences [NCATS]
NIH Chemical Genomics Center [NCGC]
U.S. Environmental Protection Agency [EPA]
National Institutes of Environmental Health Sciences [NIEHS]
National Toxicology Program [NTP]
Cell-based models are critical for drug discovery. Determining the natural cytotoxic effects resulting from test compounds is an essential research activity. A CellTox Green Cytotoxicity Assay to monitor cytotoxicity in real time of continues cell culture during 40 hours of the compound treatment was used to screen Tox21 10K library compounds in HepG2 cells. CellTox Green Cytotoxicity Assay is a nonlytic, homogeneous, biofluorescent method to measure cytotoxicity in cell culture after experimental manipulation. The assay system uses a proprietary asymmetric cyanine dye that is excluded from viable cells but preferentially stains the dead cell's DNA. […] Viable cells produce no appreciable increases in fluorescence. Therefore, the fluorescence signal produced by the binding interaction with dead cell DNA is proportional to cytotoxicity.
The mixture of HepG2 cell suspension and reagents were dispensed at 600cells/6 ul/well in 1536-well tissue culture treated black solid bottom plates using a Multidrop dispenser. After the assay plates were incubated at a 37 C/5% CO2 incubator for 5 hours, 23 nL of compounds dissolved in DMSO, positive and negative controls was transferred to the assay plate by a pintool work station. The plates were incubated at 37 C for 40 hours. The fluorescence intensity were measured at 0h, 8h, 16h, 24h, 32h and 40h time points using ViewLux plate reader during compound treatment.
Potency is read from the fitted curve at half-maximal effect.

SMILES	Potency	cytotoxicity increase
c1ccc(N=Nc2ccccc2)cc1	inactive	
O=c1oc2ccccc2c(O)c1C(CC(O)c1ccc(-c2ccc(Br)cc2)cc1)c1ccccc1 (stereo not given)	inactive	
CCCCC(CC)COC(=O)c1ccc(C(=O)OCC(CC)CCCC)c(C(=O)OCC(CC)CCCC)c1 (stereo not given)	inactive	
O=C(O)C(F)(F)C(F)(F)C(F)(F)C(F)(F)C(F)(F)C(F)(F)C(F)(F)F	inactive	
CCN(CC)C(=O)SCc1ccc(Cl)cc1	inactive	
Oc1cc(Cl)ccc1Oc1ccc(Cl)cc1Cl	43 µM (active) and 23.9 µM (active)	
S=C1NCCN1	inactive	
CCN(N=O)C(N)=O	inactive	
c1cc(OCC2CO2)ccc1Cc1ccc(OCC2CO2)cc1 (stereo not given)	inactive	
CC(C)(c1cc(Cl)c(O)c(Cl)c1)c1cc(Cl)c(O)c(Cl)c1		-0.642% (inactive)
C=C(C)C(=O)OCC1CO1 (stereo not given)	inactive	
Nc1c(Cl)cc([N+](=O)[O-])cc1Cl	inactive	
OCC(O)CO	inactive	
Oc1cc(Cl)ccc1Cl		26.8% (inactive)
NNC(N)=S	inactive	
COc1ccc(C=O)cc1	inactive	
CCC(=O)O[C@H]1CC[C@H]2[C@@H]3CCC4=CC(=O)CC[C@]4(C)[C@H]3CC[C@]12C	43.6 µM (active)	
Brc1ccc(Oc2cc(Br)c(Br)cc2Br)c(Br)c1	inactive	
CCOP(=S)(OCC)O/N=C(\C#N)c1ccccc1	inactive	
CN(C)C(=O)Nc1ccc(Cl)cc1	inactive	

SMILES	Potency	cytotoxicity increase
N#CC(Br)Br	inactive	
c1ccc(-c2cccc(-c3ccccc3)c2)cc1	inactive	
N#Cc1cc(Br)c(O)c(Br)c1	inactive	
C[C@]12CCC(=O)C[C@@H]1CC[C@@H]1[C@@H]2CC[C@]2(C)[C@@H](O)CC[C@@H]12	inactive	
Cc1ccc2c(c1N)C(=O)c1ccccc1C2=O	inactive	
CCC(C)c1ccc(O)cc1 (stereo not given)	43.6 µM (active)	
CCCCC(CC)COC(=O)Cl (stereo not given)		-2.94% (inactive)
CCC(C)(c1ccc(O)cc1)c1ccc(O)cc1		8.48% (inactive)
O=C(Nc1ccc(Br)cc1)c1cc(Br)cc(Br)c1O	19.4 µM (active) and 27.5 µM (active) and 21.3 µM (active)	
CCCCNC(=O)n1c(NC(=O)OC)nc2ccccc21	12.2 µM (active) and inactive	
CC(C)=CC1C(C(=O)OCc2coc(Cc3ccccc3)c2)C1(C)C (stereo not given)	inactive	
Nc1ccc(-c2ccc(N)c(N)c2)cc1N	inactive	
Nn1cnnc1	inactive	
O=[N+]([O-])c1ccc(O)c([N+](=O)[O-])c1	inactive	
c1ccc(NNc2ccccc2)cc1		10.4% (inactive)
NC(=S)Nc1ccccc1	49.8 µM (active) and inactive	
CCOc1cc(C=O)ccc1O	inactive	
CCN(CC)C(=O)/C(Cl)=C(\C)OP(=O)(OC)OC	inactive	
CCCCCCCCOC(=O)c1ccccc1C(=O)OCCCCCCCC	inactive	
COP(=S)(OC)Oc1cc(Cl)c(Cl)cc1Cl	inactive	
